Active and inactive are the calls of the source. Rule for the calls: active = hit-call score of the fitted dose curve at least 0.9, where 1 is the maximum; inactive = score below 0.9.
Assays:
[1] = biological target: Bile acid receptor (Homo sapiens) (UniProt Q96RI1); experiment: ATG_IR1_CIS: Attagene CIS-FACTORIAL HepG2 Assay for human Nuclear Receptor Subfamily 1 Group H Member 4 (NR1H4), IR1 submotif (AID 2282946); settings: IR1 reporter transcription, actives raise or lower the signal
Summary of the method: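 Fluorescence of capillary-separated, HpaI-digested RT-PCR reporter products gave IR1-element mRNA induction in HepG2 cells 24 h after dosing. Endogenous transcription factors drove the cis-regulated reporters; activity was fitted bidirectionally against DMSO.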

[2] = ATG_GRE_CIS: Attagene CIS-FACTORIAL HepG2 Assay for human Glucocorticoid Response Elements (GRE) (AID 2282947); settings: HepG2 GRE cis-reporter, Attagene multiplex mRNA; actives raise or lower the signal
Summary of the method: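 Fluorescence intensity of reporter-specific cDNA fragments, separated by capillary electrophoresis, provides the signal. Constructs carry cis-regulating promoters in transiently transfected HepG2 liver cells; 24 h incubation; fitting is bidirectional against DMSO.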

[3] = ATG_ISRE_CIS: Attagene CIS-FACTORIAL HepG2 Assay for human Interferon Regulatory Factor 1 (IRF1) binding to an Interferon-Stimulated Response Element (ISRE) (AID 2282948); settings: HepG2 ISRE cis-reporter (Attagene), mRNA transcription readout; actives raise or lower the signal
Summary of the method: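 Read-out: fluorescent RT-PCR products resolved by capillary electrophoresis, reporting endogenous transcription factor activity via ISRE-driven reporter mRNA in transfected HepG2 cells dosed for 24 h; gain or loss fitted relative to DMSO.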

[4] = ATG_M_32_CIS: Attagene CIS-FACTORIAL HepG2 Assay for M32 Transcription Factor (Internal Marker) (AID 2282949); settings: HepG2 Attagene cis-factorial M32 reporter, mRNA; actives raise or lower the signal;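 note: background control marker of the multiplexed CIS panel rather than a real target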
Summary of the method: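 HepG2 transfectants (cis-regulated reporter transcription units) dosed 24 h. Reporter mRNA by RT-PCR plus CE, analysed as gain or loss relative to DMSO.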

[5] = ATG_M_06_CIS: Attagene CIS-FACTORIAL HepG2 Assay for M06 Transcription Factor (Internal Marker) (AID 2282950); settings: HepG2 Attagene CIS-FACTORIAL M06 internal marker reporter; actives raise or lower the signal
Summary of the method: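 HepG2 liver cells, 24 h exposure. Reporter transcripts from transfected cis-element constructs quantified by RT-PCR/capillary electrophoresis fluorescence. Bidirectional curve fit against DMSO.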

[6] = biological target: Hypoxia-inducible factor 1-alpha (Homo sapiens) (UniProt Q16665); experiment: ATG_HIF1a_CIS: Attagene CIS-FACTORIAL HepG2 Assay for human Hypoxia Inducible Factor 1 (HIF1A) (AID 2282951); settings: HepG2 Attagene cis-factorial HIF1a reporter transcription; actives raise or lower the signal
Hypoxia-inducible factor 1-alpha (Homo sapiens), sequence (Q16665 whole entry, looked up): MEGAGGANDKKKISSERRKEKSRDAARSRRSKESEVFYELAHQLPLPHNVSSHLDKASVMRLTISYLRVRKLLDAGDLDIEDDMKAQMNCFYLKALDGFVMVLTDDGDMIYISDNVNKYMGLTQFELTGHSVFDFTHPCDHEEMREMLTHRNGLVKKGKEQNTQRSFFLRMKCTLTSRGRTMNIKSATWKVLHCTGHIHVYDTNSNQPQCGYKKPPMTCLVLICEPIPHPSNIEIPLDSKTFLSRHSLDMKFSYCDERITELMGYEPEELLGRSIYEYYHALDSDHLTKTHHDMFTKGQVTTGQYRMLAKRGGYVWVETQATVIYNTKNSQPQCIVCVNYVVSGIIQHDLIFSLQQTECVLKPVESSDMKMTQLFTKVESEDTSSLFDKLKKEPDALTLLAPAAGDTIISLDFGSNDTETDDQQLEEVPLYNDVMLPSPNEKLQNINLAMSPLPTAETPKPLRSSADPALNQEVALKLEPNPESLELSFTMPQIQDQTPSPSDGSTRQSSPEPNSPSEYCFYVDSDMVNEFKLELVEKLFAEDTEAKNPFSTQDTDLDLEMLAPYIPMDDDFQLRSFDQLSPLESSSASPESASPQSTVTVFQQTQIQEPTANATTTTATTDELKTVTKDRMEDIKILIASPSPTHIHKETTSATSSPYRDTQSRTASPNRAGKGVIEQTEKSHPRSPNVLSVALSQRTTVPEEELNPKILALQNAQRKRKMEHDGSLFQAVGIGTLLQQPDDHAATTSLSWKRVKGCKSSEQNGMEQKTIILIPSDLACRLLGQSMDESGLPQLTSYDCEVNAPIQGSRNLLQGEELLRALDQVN
Summary of the method: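 Activity is fitted in both directions relative to DMSO. Reporter transcripts are read by RT-PCR, fluorescent primer extension and capillary electrophoresis after 24 h chemical treatment. The cells are HepG2 carrying transiently transfected cis-element-driven reporter units responding to endogenous factors.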

[7] = biological target: Hepatocyte nuclear factor 6 (Homo sapiens) (UniProt Q9UBC0); experiment: ATG_HNF6_CIS: Attagene CIS-FACTORIAL HepG2 Assay for human Hepatocyte Nuclear Factor 6 (HNF6) (AID 2282952); settings: HepG2 Attagene cis-factorial HNF6 reporter transcription; actives raise or lower the signal
Hepatocyte nuclear factor 6 (Homo sapiens), sequence (Q9UBC0 whole entry, looked up, the tested form may be a part): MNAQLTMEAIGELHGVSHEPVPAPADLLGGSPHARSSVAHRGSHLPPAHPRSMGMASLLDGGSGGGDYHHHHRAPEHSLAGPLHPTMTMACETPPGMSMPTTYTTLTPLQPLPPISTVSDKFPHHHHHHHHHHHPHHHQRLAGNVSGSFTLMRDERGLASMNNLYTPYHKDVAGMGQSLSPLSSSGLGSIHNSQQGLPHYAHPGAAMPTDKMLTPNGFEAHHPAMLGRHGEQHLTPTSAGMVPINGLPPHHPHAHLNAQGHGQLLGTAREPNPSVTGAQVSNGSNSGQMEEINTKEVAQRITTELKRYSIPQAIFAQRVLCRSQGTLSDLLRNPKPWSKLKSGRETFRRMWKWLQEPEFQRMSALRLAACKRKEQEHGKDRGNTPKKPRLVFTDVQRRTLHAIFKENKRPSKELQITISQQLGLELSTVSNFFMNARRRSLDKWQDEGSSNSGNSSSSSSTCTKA
Summary of the method: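 Using cis-element reporters in HepG2 liver cells, the assay tracks endogenous factor-driven transcription 24 h post-dosing. Signal comes from 6-FAM-labelled, HpaI-digested RT-PCR fragments, with gain or loss scored against DMSO.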

[8] = biological target: Heat shock factor protein 1 (Homo sapiens) (UniProt Q00613); experiment: ATG_HSE_CIS: Attagene CIS-FACTORIAL HepG2 Assay for human Heat Shock Transcription Factor 1 (HSE) (AID 2282953); settings: HepG2 HSE cis-reporter, Attagene RNA transcription; actives raise or lower the signal
Heat shock factor protein 1 (Homo sapiens), sequence (Q00613 whole entry, looked up, the tested form may be a part): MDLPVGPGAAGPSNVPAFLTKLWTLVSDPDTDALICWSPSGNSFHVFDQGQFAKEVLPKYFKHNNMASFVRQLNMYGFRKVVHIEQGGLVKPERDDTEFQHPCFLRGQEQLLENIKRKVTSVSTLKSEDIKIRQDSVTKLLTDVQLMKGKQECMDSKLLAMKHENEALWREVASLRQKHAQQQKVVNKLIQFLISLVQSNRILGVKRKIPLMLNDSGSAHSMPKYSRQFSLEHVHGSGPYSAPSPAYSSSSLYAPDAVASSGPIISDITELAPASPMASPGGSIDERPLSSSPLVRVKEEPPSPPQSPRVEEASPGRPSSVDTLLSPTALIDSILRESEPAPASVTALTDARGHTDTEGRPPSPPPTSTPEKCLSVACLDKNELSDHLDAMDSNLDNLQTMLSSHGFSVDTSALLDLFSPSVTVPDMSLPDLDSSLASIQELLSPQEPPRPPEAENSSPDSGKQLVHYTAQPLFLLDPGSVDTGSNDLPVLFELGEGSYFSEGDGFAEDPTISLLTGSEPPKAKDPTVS
Summary of the method: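 Endogenous transcription factor activity captured via cis-promoter reporter units transfected into HepG2; treatment lasted 24 h. Fluorescence intensity of reporter fragments analysed with bidirectional curve fitting, DMSO baseline.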

[9] = ATG_MRE_CIS: Attagene CIS-FACTORIAL HepG2 Assay for human Metal Responsive Element (MRE) (AID 2282954); settings: HepG2 MRE cis-reporter transcription, Attagene multiplex; actives raise or lower the signal
Summary of the method: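 Measured here is mRNA induction from an MRE cis-element reporter in HepG2 after 24 h, quantified by fluorescence of labelled RT-PCR products on capillary electrophoresis; gain- and loss-of-signal fits use DMSO as baseline.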

[10] = ATG_PBREM_CIS: Attagene CIS-FACTORIAL HepG2 Assay for human Phenobarbital-responsive Enhancer Module (PBREM) (AID 2282955); settings: HepG2 PBREM cis-reporter, Attagene multiplexed transcription; actives raise or lower the signal
Summary of the method: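 Endogenous transcription factor activity was read from reporter transcripts in transiently transfected human HepG2 liver cells after 24 h dosing. RT-PCR products were fluorescently labelled, HpaI-cut and sized by capillary electrophoresis; activity fitted bidirectionally against DMSO baseline.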

[11] = ATG_PXRE_CIS: Attagene CIS-FACTORIAL HepG2 Assay for human Pregnane X Receptor Element (PXRE) (AID 2282957); settings: HepG2 Attagene CIS-FACTORIAL PXRE reporter, mRNA; actives raise or lower the signal
Summary of the method: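 Using HepG2 transfected with multiple reporter transcription units, endogenous factor-driven transcription was scored as reporter mRNA after 24 h exposure.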

[12] = ATG_PPRE_CIS: Attagene CIS-FACTORIAL HepG2 Assay for human Peroxisome Proliferator-activated Response Element (PPRE) (AID 2282958); settings: HepG2 PPRE cis-element reporter, Attagene transcription factor profiling; actives raise or lower the signal
Summary of the method: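 Endogenous PPRE-driven transcription is measured in HepG2 cells carrying transfected multi-reporter constructs. Reporter transcripts are quantified by RT-PCR, HpaI digestion and capillary electrophoresis 24 h after dosing. DMSO baseline, bidirectional fit.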

[13] = ATG_Sox_CIS: Attagene CIS-FACTORIAL HepG2 Assay for human SRY-box transcription factor (SOX) (AID 2282960); settings: HepG2 Attagene cis-factorial SOX reporter, mRNA; actives raise or lower the signal
Summary of the method: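 Reporter transcripts, measured by RT-PCR and capillary electrophoresis of labelled fragments, report endogenous SOX transcription factor activity. Transiently transfected human HepG2 cells receive chemical for 24 h; changes in either direction are fitted relative to DMSO.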

[14] = ATG_SREBP_CIS: Attagene CIS-FACTORIAL HepG2 Assay for human Sterol Regulatory Element Binding (SREBP) (AID 2282962); settings: HepG2 Attagene cis-factorial SREBP reporter, mRNA; actives raise or lower the signal
Summary of the method: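 Readout: fluorescent reporter-transcript peaks resolved by capillary electrophoresis after RT-PCR. Cells were human HepG2 carrying transfected cis-promoter reporter constructs, dosed for 24 h. Gain or loss of signal was fitted against DMSO controls.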

[15] = biological target: Signal transducer and activator of transcription 3 (Homo sapiens) (UniProt P40763); experiment: ATG_STAT3_CIS: Attagene CIS-FACTORIAL HepG2 Assay for human Signal Transducer and Activator of Transcription 3 (STAT3) (AID 2282963); settings: HepG2, Attagene cis-factorial STAT3 reporter transcription; actives raise or lower the signal
Signal transducer and activator of transcription 3 (Homo sapiens), sequence (P40763 whole entry, looked up, the tested form may be a part): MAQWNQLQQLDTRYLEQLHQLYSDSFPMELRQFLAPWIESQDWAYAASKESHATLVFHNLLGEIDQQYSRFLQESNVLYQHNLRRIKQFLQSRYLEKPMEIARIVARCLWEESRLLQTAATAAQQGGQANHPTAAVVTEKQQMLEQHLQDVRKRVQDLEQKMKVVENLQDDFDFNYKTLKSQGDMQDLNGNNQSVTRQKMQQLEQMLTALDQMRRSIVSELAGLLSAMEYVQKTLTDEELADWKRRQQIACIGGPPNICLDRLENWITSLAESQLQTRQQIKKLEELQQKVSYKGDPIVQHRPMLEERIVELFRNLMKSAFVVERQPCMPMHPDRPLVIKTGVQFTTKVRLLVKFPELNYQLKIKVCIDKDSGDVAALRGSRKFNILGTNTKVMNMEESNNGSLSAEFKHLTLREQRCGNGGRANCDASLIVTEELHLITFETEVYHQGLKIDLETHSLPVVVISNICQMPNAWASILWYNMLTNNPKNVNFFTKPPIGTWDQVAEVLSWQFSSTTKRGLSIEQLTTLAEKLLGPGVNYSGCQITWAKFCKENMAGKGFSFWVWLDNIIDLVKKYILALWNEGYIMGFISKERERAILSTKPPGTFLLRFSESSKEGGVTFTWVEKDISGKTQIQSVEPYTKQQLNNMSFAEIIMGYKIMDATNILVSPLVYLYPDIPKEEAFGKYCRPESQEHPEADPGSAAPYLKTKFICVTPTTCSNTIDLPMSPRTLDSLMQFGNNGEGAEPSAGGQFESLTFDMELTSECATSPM
Summary of the method: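 Fluorescence intensity of 6-FAM-labelled reporter fragments, separated by capillary electrophoresis after RT-PCR, gave the signal. Cells were HepG2 transfected with cis-element reporter units and treated 24 h; fitting was bidirectional relative to DMSO.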

[16] = ATG_TA_CIS: Attagene CIS-FACTORIAL HepG2 Assay for human TA Basal Promoter (AID 2282964); settings: HepG2 Attagene CIS-factorial TA basal promoter reporter; actives raise or lower the signal
Summary of the method: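 Fluorescence from labelled RT-PCR reporter fragments, separated by capillary electrophoresis, gives the signal. Cells: HepG2 transiently carrying multiple reporter units, 24 h chemical dosing. Gain or loss relative to DMSO.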

[17] = ATG_TCF_b_cat_CIS: Attagene CIS-FACTORIAL HepG2 Assay for human T-Cell-Factor with beta-catenin (TCF/b-cat) (AID 2282965); settings: HepG2 TCF/beta-catenin cis-reporter transcription, actives raise or lower the signal
Summary of the method: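 Cells of the HepG2 line carry transiently transfected reporter units whose promoters respond to endogenous factors. Twenty-four hours post-dosing, reporter mRNA induction is measured by fluorescent RT-PCR and capillary electrophoresis, with DMSO as baseline.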

[18] = ATG_RORE_CIS: Attagene CIS-FACTORIAL HepG2 Assay for human RAR-related Orphan Receptor Element (RORE) (AID 2282959); settings: HepG2 Attagene cis-factorial RORE reporter, mRNA; actives raise or lower the signal
Summary of the method: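 RORE reporter transcripts reflecting endogenous factor activity were read after 24 h compound exposure of transfected HepG2 cells, using reverse transcription, PCR, fluorescent labelling and capillary electrophoresis sizing. Gain or loss fitted against DMSO.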

[19] = biological target: Transcription factor Sp1 (Homo sapiens) (UniProt P08047); experiment: ATG_Sp1_CIS: Attagene CIS-FACTORIAL HepG2 Assay for human Specificity Protein 1 (Sp1) (AID 2282961); settings: HepG2 Sp1 cis-reporter transcription, actives raise or lower the signal
Transcription factor Sp1 (Homo sapiens), sequence (P08047 whole entry, looked up): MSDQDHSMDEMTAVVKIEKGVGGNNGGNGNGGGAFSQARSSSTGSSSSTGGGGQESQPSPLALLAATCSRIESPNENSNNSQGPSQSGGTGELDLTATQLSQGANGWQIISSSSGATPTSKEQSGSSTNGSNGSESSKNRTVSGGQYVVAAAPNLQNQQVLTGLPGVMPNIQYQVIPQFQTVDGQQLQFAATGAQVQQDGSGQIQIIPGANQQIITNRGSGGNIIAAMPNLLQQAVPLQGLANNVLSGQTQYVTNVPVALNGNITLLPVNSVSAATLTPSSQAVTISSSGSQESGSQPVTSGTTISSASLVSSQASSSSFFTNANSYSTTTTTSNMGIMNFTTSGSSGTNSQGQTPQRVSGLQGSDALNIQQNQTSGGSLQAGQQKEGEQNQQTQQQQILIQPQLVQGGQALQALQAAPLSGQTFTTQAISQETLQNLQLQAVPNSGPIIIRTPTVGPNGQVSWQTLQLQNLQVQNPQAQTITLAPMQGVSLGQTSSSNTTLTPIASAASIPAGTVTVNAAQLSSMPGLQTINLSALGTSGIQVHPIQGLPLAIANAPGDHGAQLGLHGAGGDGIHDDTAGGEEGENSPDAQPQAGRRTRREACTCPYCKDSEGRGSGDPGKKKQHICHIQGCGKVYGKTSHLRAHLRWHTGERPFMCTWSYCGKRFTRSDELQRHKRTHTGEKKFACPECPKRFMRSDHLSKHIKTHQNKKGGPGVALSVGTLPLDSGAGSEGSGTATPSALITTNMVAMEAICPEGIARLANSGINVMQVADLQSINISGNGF
Summary of the method: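 Read-out is reporter transcript level, measured by RT-PCR and fluorescent capillary electrophoresis after 24 h chemical treatment. System: transiently transfected HepG2 cells reporting endogenous transcription factor activity; gain or loss fitted against DMSO baseline.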

[20] = biological target: Paired box protein Pax-6 (Homo sapiens) (UniProt P26367); experiment: ATG_Pax6_CIS: Attagene CIS-FACTORIAL HepG2 Assay for human Paired Box 6 (PAX6) (AID 2282956); settings: HepG2 CIS-FACTORIAL PAX6 reporter transcription, RNA readout; actives raise or lower the signal
Paired box protein Pax-6 (Homo sapiens), sequence (P26367 whole entry, looked up): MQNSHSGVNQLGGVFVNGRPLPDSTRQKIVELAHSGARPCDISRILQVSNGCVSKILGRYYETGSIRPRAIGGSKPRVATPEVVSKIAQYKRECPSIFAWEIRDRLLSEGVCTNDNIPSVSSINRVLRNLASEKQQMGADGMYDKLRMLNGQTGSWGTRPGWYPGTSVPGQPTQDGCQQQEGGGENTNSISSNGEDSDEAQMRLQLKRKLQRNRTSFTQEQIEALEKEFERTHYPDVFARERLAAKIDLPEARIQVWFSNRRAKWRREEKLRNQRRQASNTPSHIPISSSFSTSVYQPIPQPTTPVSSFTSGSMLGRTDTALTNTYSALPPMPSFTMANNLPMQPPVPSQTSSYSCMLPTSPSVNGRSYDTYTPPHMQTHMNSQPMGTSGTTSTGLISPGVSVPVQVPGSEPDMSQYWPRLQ
Summary of the method: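 Readout: reporter transcript fluorescence after RT-PCR and capillary electrophoresis. Cells: HepG2, transiently transfected with cis-regulated MRTUs. Exposure 24 h. Gain or loss of signal fitted bidirectionally relative to DMSO.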

Measured: AC50

Bile acid receptor (Homo sapiens), sequence (Q96RI1 whole entry, looked up): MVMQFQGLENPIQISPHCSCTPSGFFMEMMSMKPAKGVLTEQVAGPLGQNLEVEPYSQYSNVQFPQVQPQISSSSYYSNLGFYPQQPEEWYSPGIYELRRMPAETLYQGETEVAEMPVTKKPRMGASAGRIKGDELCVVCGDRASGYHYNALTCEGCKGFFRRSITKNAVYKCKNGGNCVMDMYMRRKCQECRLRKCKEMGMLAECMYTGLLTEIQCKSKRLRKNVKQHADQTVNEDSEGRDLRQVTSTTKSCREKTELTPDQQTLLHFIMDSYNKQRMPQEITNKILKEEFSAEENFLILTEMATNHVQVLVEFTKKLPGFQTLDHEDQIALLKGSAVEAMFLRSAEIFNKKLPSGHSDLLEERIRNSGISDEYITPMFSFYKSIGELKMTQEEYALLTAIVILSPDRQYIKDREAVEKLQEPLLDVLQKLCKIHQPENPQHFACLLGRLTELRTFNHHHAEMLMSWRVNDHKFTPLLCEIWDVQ

CCCOCC(=Nc1ccc(Cl)cc1C(F)(F)F)n1ccnc1
active: [11] 3.63 µM | [12] 2.67 µM | [14] 7.5 µM
not listed: [18] | [19] | [20]
inactive: all other assays above

CSc1nnc(C(C)(C)C)c(=O)n1N
not listed: [7] | [8] | [12] | [19] | [20]
inactive: all other assays above

CCC(=NOC/C=C/Cl)C1=C(O)CC(C2CCOCC2)CC1=O (stereo not given)
not listed: [1] | [20]
inactive: all other assays above

CC(COc1ccc(Oc2ccccc2)cc1)Oc1ccccn1 (stereo not given)
active: [10] 13.8 µM | [11] 13.7 µM | [12] 15.1 µM | [18] 12.2 µM
not listed: [2] | [8] | [20]
inactive: all other assays above

Cc1cc(C2CC2)nc(Nc2ccccc2)n1
inactive: [1] | [4] | [5] | [18] | [15] | [16] | [17]
active: [3] 81 µM | [6] 50 µM | [9] 74.7 µM | [10] 50 µM | [20] 50 µM | [11] 13.4 µM | [12] 22 µM | [13] 90 µM | [19] 84.7 µM | [14] 12.6 µM

C=C(C)[C@H]1Cc2c(ccc3c2O[C@@H]2COc4cc(OC)c(OC)cc4[C@@H]2C3=O)O1
active: [6] 0.0274 µM | [9] 0.0899 µM | [10] 0.0505 µM | [12] 0.0321 µM | [19] 0.039 µM | [14] 0.00445 µM
not listed: [20]
inactive: all other assays above

O=c1ccc(=O)[nH][nH]1
active: [11] 26.7 µM
not listed: [2] | [7] | [8] | [10] | [12] | [19] | [20]
inactive: all other assays above

CCOP(=O)(NC(C)C)Oc1ccc(SC)c(C)c1 (stereo not given)
active: [10] 16.2 µM | [11] 2.73 µM | [12] 21.4 µM | [14] 19.6 µM
not listed: [8] | [19]
inactive: all other assays above

COP(=O)(OC)OC(Br)C(Cl)(Cl)Br (stereo not given)
not listed: [7] | [8] | [20]
inactive: all other assays above

CCCSP(=O)(OCC)SCCC
active: [11] 15.2 µM
not listed: [8] | [12] | [20]
inactive: all other assays above

Cc1ccn2nc(S(=O)(=O)Nc3c(F)cccc3F)nc2n1
active: [11] 9.86 µM
not listed: [2] | [19]
inactive: all other assays above

CCC(CC)Nc1c([N+](=O)[O-])cc(C)c(C)c1[N+](=O)[O-]
active: [1] 50 µM | [3] 50 µM | [9] 28.9 µM | [11] 5.39 µM
not listed: [19]
inactive: all other assays above

CC(Oc1cccc(Cl)c1)C(=O)O (stereo not given)
not listed: [7]
inactive: all other assays above

N#CSCSC#N
active: [11] 1.26 µM
not listed: [7] | [8] | [19] | [20]
inactive: all other assays above
